# Experiments:
# Assay in all cases: DAPPL (digital affinity profiling via proximity ligation, sequencing); 10 mM Tris-HCl pH 7.5, 50 mM NaCl, 1 mM DTT, 4% glycerol, room temperature, 30 min; GST-TFs on glutathione beads, 16-mer random dsDNA library, 0.1% formaldehyde crosslink after washing; high values mean tight binding
# FLI1 = target: T1, FLI1 (Homo sapiens, UniProt Q01543 1-452); settings: protein: recombinant; tags: N-terminal GST; dsDNA, one strand shown
# T1 sequence: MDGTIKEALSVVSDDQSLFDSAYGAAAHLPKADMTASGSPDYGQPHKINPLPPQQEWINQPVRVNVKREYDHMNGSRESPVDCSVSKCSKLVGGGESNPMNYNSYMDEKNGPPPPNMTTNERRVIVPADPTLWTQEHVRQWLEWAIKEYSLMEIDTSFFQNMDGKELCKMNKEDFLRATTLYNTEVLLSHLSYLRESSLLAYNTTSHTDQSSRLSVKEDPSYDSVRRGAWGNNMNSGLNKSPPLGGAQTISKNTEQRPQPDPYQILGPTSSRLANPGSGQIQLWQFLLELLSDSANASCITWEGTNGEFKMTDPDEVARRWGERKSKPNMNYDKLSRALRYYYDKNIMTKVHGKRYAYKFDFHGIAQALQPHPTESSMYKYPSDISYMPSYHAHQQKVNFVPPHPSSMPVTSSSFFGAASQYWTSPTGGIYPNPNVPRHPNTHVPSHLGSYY
# How it was run: (§1)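 Beads coated with glutathione captured GST-fused human transcription factors that had been expressed in yeast, and the factors were then given DNA barcodes and pooled with a tag-only sample. The pools were incubated with 200 nmole of a random double-stranded 16-mer DNA library in Tris/NaCl/DTT/glycerol buffer for 30 min at room temperature, washed, crosslinked with 0.1% formaldehyde and proximity-ligated with BsaI/T4 ligase at 37 °C for 1 h. PCR amplification and Illumina NextSeq500 sequencing came last. Binding signal is each hexamer's read frequency for a factor divided by its frequency for the tag-only sample.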
# ELK1 = target: T2, ELK1 (Homo sapiens, UniProt P19419 1-428); settings: protein: recombinant; tags: N-terminal GST; dsDNA, one strand shown
# T2 sequence: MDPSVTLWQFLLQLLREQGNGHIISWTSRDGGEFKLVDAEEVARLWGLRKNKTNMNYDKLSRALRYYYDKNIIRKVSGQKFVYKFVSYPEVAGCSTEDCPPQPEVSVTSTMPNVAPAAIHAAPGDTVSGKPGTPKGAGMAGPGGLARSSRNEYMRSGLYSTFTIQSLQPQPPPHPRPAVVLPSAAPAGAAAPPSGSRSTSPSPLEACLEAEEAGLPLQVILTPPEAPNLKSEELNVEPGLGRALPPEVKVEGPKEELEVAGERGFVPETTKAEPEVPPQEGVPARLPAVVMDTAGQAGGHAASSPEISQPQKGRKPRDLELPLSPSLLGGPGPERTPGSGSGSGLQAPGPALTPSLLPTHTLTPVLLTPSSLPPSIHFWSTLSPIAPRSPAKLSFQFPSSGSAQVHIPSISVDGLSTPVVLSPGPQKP
# How it was run: as §1
# GABPA = target: T3, GABPA (Homo sapiens, UniProt Q06546 1-454); settings: protein: recombinant; tags: N-terminal GST; dsDNA, one strand shown
# T3 sequence: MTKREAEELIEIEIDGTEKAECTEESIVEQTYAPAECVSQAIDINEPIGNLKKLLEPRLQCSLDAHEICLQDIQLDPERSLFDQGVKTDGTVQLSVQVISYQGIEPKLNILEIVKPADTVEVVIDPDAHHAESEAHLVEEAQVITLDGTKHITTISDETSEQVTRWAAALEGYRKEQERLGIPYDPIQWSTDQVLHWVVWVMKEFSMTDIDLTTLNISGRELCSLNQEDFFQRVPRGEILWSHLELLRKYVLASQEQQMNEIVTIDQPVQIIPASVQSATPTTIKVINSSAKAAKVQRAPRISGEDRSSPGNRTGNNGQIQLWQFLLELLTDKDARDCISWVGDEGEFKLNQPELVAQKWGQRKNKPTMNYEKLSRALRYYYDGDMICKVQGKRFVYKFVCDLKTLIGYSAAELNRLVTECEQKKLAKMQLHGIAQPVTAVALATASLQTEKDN
# How it was run: as §1
# ERG = target: T4, ERG (Homo sapiens, UniProt P11308 1-479); settings: protein: recombinant; tags: N-terminal GST; dsDNA, one strand shown
# T4 sequence: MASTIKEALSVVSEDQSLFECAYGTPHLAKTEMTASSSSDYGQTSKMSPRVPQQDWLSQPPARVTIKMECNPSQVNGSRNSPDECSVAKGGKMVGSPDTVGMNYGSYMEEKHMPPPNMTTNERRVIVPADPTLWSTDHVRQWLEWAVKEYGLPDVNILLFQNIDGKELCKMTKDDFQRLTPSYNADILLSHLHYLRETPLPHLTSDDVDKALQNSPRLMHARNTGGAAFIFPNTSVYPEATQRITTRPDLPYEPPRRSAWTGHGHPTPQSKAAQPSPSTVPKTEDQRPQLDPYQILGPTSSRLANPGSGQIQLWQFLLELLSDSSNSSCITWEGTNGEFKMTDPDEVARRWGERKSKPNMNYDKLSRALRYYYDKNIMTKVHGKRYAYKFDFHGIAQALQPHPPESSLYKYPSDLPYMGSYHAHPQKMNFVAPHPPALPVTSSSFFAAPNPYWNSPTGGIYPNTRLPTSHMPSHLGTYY
# How it was run: as §1
# ELF1 = ELF1 (Homo sapiens, UniProt P32519 1-619); settings: protein: recombinant; tags: N-terminal GST; dsDNA, one strand shown
# Sequence of ELF1 (P32519 whole entry): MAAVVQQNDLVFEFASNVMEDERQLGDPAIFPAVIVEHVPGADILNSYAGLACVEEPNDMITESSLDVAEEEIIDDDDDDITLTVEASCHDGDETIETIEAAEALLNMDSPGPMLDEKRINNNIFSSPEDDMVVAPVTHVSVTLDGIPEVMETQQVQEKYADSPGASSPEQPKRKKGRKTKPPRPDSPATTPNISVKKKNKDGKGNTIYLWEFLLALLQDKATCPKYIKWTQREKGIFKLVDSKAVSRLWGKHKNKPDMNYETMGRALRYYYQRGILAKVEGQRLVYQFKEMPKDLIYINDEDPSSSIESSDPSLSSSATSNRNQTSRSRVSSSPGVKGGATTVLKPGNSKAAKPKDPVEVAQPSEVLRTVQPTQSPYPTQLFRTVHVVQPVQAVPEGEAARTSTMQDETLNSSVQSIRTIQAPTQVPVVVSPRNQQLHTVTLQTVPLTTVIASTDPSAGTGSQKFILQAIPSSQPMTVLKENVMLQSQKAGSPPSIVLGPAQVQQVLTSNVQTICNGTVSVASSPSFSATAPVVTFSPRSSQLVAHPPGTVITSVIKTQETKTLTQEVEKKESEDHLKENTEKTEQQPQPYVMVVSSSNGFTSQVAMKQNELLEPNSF
# How it was run: as §1
# EHF = target: T5, EHF (Homo sapiens, UniProt Q9NZC4 1-300); settings: protein: recombinant; tags: N-terminal GST; dsDNA, one strand shown
# T5 sequence: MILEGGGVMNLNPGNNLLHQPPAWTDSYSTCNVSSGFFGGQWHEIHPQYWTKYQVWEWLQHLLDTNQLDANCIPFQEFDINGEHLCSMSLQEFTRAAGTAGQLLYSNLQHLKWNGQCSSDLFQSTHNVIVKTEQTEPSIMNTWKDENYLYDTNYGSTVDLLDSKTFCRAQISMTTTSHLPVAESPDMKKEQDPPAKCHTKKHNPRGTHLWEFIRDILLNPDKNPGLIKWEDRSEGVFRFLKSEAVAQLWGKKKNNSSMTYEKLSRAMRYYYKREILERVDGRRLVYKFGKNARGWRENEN
# How it was run: as §1
# SPI1 = SPI1 (Homo sapiens, UniProt P17947 1-270); settings: protein: recombinant; tags: N-terminal GST; dsDNA, one strand shown
# How it was run: as §1
# SPIB = SPIB (Homo sapiens, UniProt Q01892 1-262); settings: protein: recombinant; tags: N-terminal GST; dsDNA, one strand shown
# Sequence of SPIB (Q01892 whole entry): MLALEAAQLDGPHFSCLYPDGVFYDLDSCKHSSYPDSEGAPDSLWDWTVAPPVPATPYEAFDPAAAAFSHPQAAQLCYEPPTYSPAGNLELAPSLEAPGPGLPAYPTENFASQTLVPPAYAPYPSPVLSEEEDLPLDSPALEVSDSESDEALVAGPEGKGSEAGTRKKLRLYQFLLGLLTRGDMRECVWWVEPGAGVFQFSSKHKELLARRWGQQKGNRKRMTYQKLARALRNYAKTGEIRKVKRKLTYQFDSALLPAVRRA
# How it was run: as §1
# ELK3 = target: T6, ELK3 (Homo sapiens, UniProt P41970 1-407); settings: protein: recombinant; tags: N-terminal GST; dsDNA, one strand shown
# T6 sequence: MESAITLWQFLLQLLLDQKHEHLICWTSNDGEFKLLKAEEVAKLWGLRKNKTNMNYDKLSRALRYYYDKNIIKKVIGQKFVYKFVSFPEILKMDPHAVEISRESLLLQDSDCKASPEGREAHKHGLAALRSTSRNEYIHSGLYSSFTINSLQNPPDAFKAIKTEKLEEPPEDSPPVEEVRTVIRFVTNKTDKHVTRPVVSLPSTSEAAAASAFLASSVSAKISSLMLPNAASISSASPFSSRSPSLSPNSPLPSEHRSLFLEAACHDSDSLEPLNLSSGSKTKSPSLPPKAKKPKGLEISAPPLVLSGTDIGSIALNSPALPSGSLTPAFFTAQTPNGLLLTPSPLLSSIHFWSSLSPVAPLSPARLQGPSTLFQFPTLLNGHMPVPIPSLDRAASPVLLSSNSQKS
# How it was run: as §1
# FEV = target: T7, FEV (Homo sapiens, UniProt Q99581 1-238); settings: protein: recombinant; tags: N-terminal GST; dsDNA, one strand shown
# T7 sequence: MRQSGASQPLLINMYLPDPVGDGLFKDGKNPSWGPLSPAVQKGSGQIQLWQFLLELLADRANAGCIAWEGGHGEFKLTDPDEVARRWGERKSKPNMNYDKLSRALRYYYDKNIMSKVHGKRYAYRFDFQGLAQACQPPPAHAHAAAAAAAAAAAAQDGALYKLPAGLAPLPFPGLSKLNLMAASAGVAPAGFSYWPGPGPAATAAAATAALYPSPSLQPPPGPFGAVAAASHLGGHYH
# How it was run: as §1
# ETV5 = ETV5 (Homo sapiens, UniProt P41161 1-510); settings: protein: recombinant; tags: N-terminal GST; dsDNA, one strand shown
# Sequence of ETV5 (P41161 whole entry): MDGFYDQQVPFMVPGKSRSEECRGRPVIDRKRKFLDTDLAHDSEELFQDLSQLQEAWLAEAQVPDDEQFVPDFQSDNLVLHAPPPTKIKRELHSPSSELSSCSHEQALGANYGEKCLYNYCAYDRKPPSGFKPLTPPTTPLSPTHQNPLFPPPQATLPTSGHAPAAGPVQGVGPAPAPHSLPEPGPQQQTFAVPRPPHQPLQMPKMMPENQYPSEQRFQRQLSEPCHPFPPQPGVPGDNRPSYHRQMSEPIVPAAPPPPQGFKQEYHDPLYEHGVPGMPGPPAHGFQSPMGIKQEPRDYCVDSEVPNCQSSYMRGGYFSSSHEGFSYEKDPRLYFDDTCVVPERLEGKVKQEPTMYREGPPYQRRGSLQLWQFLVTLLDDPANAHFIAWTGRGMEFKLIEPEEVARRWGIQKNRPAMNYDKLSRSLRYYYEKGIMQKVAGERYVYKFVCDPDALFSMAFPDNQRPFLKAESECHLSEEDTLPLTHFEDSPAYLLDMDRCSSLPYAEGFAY
# How it was run: as §1
# HSF1 = HSF1 (Homo sapiens, UniProt Q00613 1-529); settings: protein: recombinant; tags: N-terminal GST; chain copies: 3; dsDNA, one strand shown
# Sequence of HSF1 (Q00613 whole entry): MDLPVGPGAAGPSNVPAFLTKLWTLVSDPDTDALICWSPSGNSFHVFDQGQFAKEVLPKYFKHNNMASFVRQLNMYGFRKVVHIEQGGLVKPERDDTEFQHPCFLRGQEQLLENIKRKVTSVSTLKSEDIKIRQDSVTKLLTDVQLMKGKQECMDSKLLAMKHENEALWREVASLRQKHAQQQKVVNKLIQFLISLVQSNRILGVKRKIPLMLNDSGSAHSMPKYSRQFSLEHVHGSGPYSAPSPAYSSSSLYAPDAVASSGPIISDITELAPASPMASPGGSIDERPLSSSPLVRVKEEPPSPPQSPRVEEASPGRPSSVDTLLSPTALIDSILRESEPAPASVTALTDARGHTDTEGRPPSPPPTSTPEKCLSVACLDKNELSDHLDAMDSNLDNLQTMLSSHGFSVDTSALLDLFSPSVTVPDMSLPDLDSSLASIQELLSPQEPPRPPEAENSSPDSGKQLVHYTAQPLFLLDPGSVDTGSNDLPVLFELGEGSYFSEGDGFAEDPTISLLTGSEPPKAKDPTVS
# How it was run: as §1
# SPIC = target: T8, SPIC (Homo sapiens, UniProt Q8N5J4 1-248); settings: protein: recombinant; tags: N-terminal GST; dsDNA, one strand shown
# T8 sequence: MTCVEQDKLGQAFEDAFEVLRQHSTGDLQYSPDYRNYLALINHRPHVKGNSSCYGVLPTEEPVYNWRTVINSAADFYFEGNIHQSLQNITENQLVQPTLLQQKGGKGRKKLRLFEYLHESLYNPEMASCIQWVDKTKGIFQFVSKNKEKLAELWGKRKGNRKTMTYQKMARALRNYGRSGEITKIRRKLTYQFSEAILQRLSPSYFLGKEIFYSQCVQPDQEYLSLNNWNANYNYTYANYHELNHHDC
# How it was run: as §1
# ELF4 = ELF4 (Homo sapiens, UniProt Q99607 1-663); settings: protein: recombinant; tags: N-terminal GST; dsDNA, one strand shown
# Sequence of ELF4 (Q99607 whole entry): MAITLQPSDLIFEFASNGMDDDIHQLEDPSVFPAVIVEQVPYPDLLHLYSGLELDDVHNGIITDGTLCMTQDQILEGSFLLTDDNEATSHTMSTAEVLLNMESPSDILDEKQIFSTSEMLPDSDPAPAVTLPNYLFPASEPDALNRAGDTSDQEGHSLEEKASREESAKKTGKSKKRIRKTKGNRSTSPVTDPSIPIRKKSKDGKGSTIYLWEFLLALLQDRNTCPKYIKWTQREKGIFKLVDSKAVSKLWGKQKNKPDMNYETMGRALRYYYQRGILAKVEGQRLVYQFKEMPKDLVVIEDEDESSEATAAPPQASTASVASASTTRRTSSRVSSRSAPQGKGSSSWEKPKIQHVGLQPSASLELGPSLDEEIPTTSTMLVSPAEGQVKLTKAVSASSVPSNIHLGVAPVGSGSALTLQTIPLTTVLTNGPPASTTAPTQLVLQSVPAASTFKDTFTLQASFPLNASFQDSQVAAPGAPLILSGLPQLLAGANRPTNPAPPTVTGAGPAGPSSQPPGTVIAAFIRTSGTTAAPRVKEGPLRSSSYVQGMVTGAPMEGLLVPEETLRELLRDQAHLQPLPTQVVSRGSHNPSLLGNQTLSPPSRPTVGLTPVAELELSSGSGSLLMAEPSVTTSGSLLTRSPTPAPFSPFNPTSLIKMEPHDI
# How it was run: as §1
# ELK4 = target: T9, ELK4 (Homo sapiens, UniProt P28324-2 1-405); settings: protein: recombinant; tags: N-terminal GST; dsDNA, one strand shown
# T9 sequence: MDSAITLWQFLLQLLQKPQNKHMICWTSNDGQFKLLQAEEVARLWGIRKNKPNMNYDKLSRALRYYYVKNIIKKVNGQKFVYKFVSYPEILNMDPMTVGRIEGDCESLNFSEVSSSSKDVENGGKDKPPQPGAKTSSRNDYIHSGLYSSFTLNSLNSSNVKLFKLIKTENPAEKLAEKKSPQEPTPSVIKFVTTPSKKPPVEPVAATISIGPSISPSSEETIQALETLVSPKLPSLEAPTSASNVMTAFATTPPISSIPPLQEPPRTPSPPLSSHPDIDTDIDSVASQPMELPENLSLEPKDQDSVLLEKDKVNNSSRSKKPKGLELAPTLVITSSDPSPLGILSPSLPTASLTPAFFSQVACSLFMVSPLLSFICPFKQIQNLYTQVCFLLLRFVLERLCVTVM
# How it was run: as §1
# ETV2 = target: T10, ETV2 (Homo sapiens, UniProt O00321 1-342); settings: protein: recombinant; tags: N-terminal GST; dsDNA, one strand shown
# T10 sequence: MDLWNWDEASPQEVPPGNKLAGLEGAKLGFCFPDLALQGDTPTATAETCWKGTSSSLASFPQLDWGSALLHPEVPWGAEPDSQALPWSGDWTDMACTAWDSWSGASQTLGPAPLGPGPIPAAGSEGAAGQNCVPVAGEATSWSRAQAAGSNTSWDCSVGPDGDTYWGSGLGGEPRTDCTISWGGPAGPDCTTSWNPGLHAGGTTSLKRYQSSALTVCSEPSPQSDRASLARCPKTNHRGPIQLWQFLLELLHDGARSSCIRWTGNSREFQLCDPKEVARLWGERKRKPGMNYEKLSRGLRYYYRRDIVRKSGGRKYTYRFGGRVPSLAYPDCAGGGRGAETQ
# How it was run: as §1
# ELF3 = target: T11, ELF3 (Homo sapiens, UniProt P78545 1-371); settings: protein: recombinant; tags: N-terminal GST; dsDNA, one strand shown
# T11 sequence: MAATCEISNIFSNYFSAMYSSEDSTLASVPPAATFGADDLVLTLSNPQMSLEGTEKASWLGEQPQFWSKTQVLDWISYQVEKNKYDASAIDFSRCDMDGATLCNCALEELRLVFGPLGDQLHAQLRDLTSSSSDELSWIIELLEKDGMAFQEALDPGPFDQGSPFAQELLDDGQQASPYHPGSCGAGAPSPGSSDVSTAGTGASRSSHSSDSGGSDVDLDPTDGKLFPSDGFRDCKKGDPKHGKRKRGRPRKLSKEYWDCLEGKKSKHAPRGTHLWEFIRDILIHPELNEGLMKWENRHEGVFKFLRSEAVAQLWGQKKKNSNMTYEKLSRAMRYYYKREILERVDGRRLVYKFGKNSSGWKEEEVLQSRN
# How it was run: as §1
# CRX = CRX (Homo sapiens, UniProt O43186 1-299); settings: protein: recombinant; tags: N-terminal GST; dsDNA, one strand shown
# Sequence of CRX (O43186 whole entry): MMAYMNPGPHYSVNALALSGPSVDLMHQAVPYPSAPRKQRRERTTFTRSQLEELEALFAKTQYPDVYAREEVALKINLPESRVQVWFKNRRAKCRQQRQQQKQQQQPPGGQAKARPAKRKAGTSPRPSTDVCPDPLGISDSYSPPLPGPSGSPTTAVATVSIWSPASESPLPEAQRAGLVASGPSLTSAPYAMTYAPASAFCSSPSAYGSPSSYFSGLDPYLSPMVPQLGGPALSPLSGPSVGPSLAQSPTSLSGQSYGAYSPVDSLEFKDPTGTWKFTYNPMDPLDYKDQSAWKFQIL
# How it was run: as §1
# ETV1 = ETV1 (Homo sapiens, UniProt P50549 1-477); settings: protein: recombinant; tags: N-terminal GST; dsDNA, one strand shown
# Sequence of ETV1 (P50549 whole entry): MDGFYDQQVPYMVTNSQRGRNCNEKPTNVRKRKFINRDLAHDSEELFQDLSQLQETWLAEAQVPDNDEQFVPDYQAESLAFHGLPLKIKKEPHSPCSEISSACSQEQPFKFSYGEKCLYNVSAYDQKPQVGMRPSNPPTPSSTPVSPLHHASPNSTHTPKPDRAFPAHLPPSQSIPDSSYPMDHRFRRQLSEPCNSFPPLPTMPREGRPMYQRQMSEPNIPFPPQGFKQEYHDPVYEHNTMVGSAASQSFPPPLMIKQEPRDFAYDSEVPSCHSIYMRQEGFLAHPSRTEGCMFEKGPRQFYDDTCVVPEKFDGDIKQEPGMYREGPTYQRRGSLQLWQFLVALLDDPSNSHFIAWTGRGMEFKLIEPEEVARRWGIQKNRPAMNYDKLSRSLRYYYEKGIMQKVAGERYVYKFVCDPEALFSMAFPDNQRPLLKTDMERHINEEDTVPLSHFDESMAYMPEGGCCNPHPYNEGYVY
# How it was run: as §1
sequence,measurement,setting,value
CTGTAT,binding signal,FLI1,"1.35 fold enrichment (6-mer frequency, TF over GST control)"
same,binding signal,ELK1,"1.28 fold enrichment (6-mer frequency, TF over GST control)"
same,binding signal,GABPA,"1.31 fold enrichment (6-mer frequency, TF over GST control)"
same,binding signal,ERG,"1.18 fold enrichment (6-mer frequency, TF over GST control)"
same,binding signal,ELF1,"1.24 fold enrichment (6-mer frequency, TF over GST control)"
same,binding signal,EHF,"1.3 fold enrichment (6-mer frequency, TF over GST control)"
same,binding signal,SPI1,"1.23 fold enrichment (6-mer frequency, TF over GST control)"
same,binding signal,SPIB,"1.31 fold enrichment (6-mer frequency, TF over GST control)"
same,binding signal,ELK3,"1.31 fold enrichment (6-mer frequency, TF over GST control)"
same,binding signal,FEV,"1.34 fold enrichment (6-mer frequency, TF over GST control)"
same,binding signal,ETV5,"1.35 fold enrichment (6-mer frequency, TF over GST control)"
same,binding signal,HSF1,"1.18 fold enrichment (6-mer frequency, TF over GST control)"
same,binding signal,SPIC,"1.51 fold enrichment (6-mer frequency, TF over GST control)"
same,binding signal,ELF4,"1.22 fold enrichment (6-mer frequency, TF over GST control)"
same,binding signal,ELK4,"1.29 fold enrichment (6-mer frequency, TF over GST control)"
same,binding signal,ETV2,"1.25 fold enrichment (6-mer frequency, TF over GST control)"
same,binding signal,ELF3,"1.13 fold enrichment (6-mer frequency, TF over GST control)"
same,binding signal,CRX,"1.17 fold enrichment (6-mer frequency, TF over GST control)"
same,binding signal,ETV1,"1.39 fold enrichment (6-mer frequency, TF over GST control)"

# From article PMC7862700, “An all-to-all approach to the identification of sequence-specific readers for epigenetic DNA modifications on cytosine”
